Reference: PubChem BioAssay AID588335 (The Scripps Research Institute Molecular Screening Center, 2011)
Among all 360,000 compounds or so, about 4,500 (1.2%) were called active. The sample as a whole holds a higher share of actives than the screen did. A number with no mark means an inactive call. Cut-off read from the data, not from the text of the source: active = inhibition above about 30%; inactive = the rest.

Experiment: GDH-TPI coupling enzyme inhibitors, primary screen, artefact control for M. tuberculosis FBA inhibitor project, biochemical, absorbance, full deck (AID 588335);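 note: 0% = DMSO wells and 100% = wells lacking the enzyme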
Details: GDH-TPI coupled enzyme counterscreen, NADH absorbance; at 4.8 µM; hits give high values

SMILES | inhibition
CCn1c(Cc2ccc(OC)cc2)nnc1SCC(=O)Nc1ccc(N2CCOCC2)cc1 | -0.78%
Oc1ccc(/C=N/N(Cc2ccccc2)c2ccccc2)cc1 | 11.2%
COCCOC(=O)c1sc(=S)n(CCOC)c1N | 11.4%
Cc1ccc(C(=O)N/C(=C\c2cn(S(=O)(=O)N(C)C)c3ccccc23)C(=O)N2CCCC2)cc1 | -3.45%
Cc1cc(C)nc(N/N=C/c2c(CO)cnc(C)c2O)n1 | 16.2%
CCc1ccc(/C=C2\SC(N3CCOCC3)=NC2=O)cc1 | 30.8% (active)
Cc1ccc(/C=N/NC(=S)NC2CCCCC2)o1 | 32.4% (active)
Cn1ccc(=Nc2ccc(NC(=O)c3ccc(N=c4ccn(C)c5ccc([N+](=O)[O-])cc45)cc3)cc2)cc1 | 13.7%
COc1ccc(CN2C(=O)C(C)S/C2=N/N=C/c2ccco2)cc1 (configuration not stated) | 28.3%
Cc1ccc(C(=O)N/C(=C/C=C/c2ccccc2)C(=O)NCc2ccco2)cc1 | 48.9% (active)
COc1cc(/C=C/C(=O)OCC(=O)NCCCc2ccccc2)ccc1O | 19.3%
O=C(NCc1ccccc1)C(c1ccccc1)N(C(=O)c1csnn1)c1ccc(F)cc1 (configuration not stated) | -1.56%
O=C(CCCCO)c1ccc(O)c(Cl)c1 | 29.1%
O=C(Nc1ccc(Cl)cc1)c1cccc(OC(=S)N2CCOCC2)c1 | -5.96%
Cc1ccc(S(=O)(=O)N2CCCCC2)cc1C(=O)N1CCN(CCO)CC1 | -15.1%
Cc1ccc(-n2nc3c(c2NC(=O)CCC2CCCCC2)CS(=O)C3)cc1 (configuration not stated) | -6.57%
O=C(CN1C(=O)/C(=C/c2ccccc2F)Sc2ccccc21)NCc1cccnc1 | 12.4%
CC(C)(C)n1nnnc1C(c1ccccc1F)N1CCN(C(=O)c2ccco2)CC1 (configuration not stated) | -4.67%
Cn1c(Cn2nnc3ccccc32)nnc1SCC(=O)c1ccccc1F | -1.22%
CCN(C(=O)Nc1cccc2ccccc12)c1ccccc1 | 3.9%
CN(Cc1ccccc1)C(=O)C(=O)c1cn(CC(=O)N2CCCC2)c2ccccc12 | 13.8%

SMILES | inhibition
CC1CCCCC1NC(=O)COC(=O)Cc1ccc(Br)cc1 (configuration not stated) | 0.32%
CN1CCN(C(=O)/C(=C\c2cccs2)NC(=O)c2cccs2)CC1 | 30.9% (active)
NC(=S)NN=Cc1ccc(OC(=O)COc2cc(Cl)c(Cl)cc2Cl)cn1 | 49.8% (active)
COc1cc(C(=O)NN(CCC#N)C2=NS(=O)(=O)c3ccccc32)cc(OC)c1OC | 4.46%
CCCCNC(=O)N1CCN(S(C)(=O)=O)CC1 | -0.96%
O=S(=O)(NCc1ccccc1Cl)c1cnc[nH]1 | 5.02%
Cc1nnc(NC(=O)CCC(=O)N2CCC(C)CC2)s1 | -8.68%
CCOc1ccc(NC(=O)CN(C)CC(=O)NC(C)c2ccccc2)cc1OCC (configuration not stated) | 11%
O=C(COc1ccc2ccc(=O)oc2c1)NCC(O)c1ccccc1 (configuration not stated) | 7.87%
CCCc1ccc(-c2c(C)sc(NC(=O)c3ccnn3C)c2C#N)cc1 | 17.4%
O=c1c2ccccc2[nH]c(=S)n1-c1cccc(Cl)c1 | 9.09%
CCO[C@@H]1OC(C(N)=O)=C[C@H](c2ccc(Br)cc2)[C@H]1CCCO | -4.48%
C=CCOC(=O)C1=C(C)N=C2SCCC(=O)N2C1/C=C/c1ccccc1OC (configuration not stated) | 6.07%
COc1ccc(/C=N/Nc2cc(N3CCOCC3)nc(C)n2)c(OC)c1 | 68.5% (active)
Cc1ccnc(NC(=O)c2ccc(Cl)c([N+](=O)[O-])c2)c1 | 8.28%
CCN(CC)C(=O)CSc1nc2ccccc2n1CC(=O)N1CCN(c2ccccc2OC)CC1 | -6.21%
COc1ccc(SC[C@H](Cc2ccccc2)N2CCN(CCc3ccccc3)CCC2=O)cc1 | 3.36%
CN(C)C(=O)CCc1ccc2c3c([nH]c2c1)[C@]1(C)[C@@H](C(=O)N2CCOCC2)C[C@H](CC(=O)NCCc2ccccn2)C(=O)N1CC3 | 3.64%
NC(=O)CN1CCCC1c1ccc2c(c1)OCCO2 (configuration not stated) | -7.41%
CCn1cc(/C=C(\NC(=O)c2cc(OC)c(OC)c(OC)c2)C(=O)N2CCN(C)CC2)c2ccccc21 | 27.5%
COc1ccccc1/C=C/C=N/NC(=O)CN1CCN(Cc2ccccc2)CC1 | 49.7% (active)

SMILES | inhibition
CCc1ccc2c(c1)cc(CN(C(=S)Nc1ccccc1Cl)C1CC1)c1nnnn12 | 3.4%
Cc1ccccc1C(=O)Nc1ccccc1Sc1ccccc1 | -10.9%
COc1cccc2[nH]c(C(=O)NCCc3ccccc3)cc12 | 2.15%
COc1ccc(-c2cc(=O)oc3cc(OCC(=O)N[C@@H](Cc4c[nH]c5ccccc45)C(=O)O)ccc23)cc1 | 32.4% (active)
COc1ccccc1C(=O)N/C(=C/c1ccco1)C(=O)Nc1ccc(C(=O)O)cc1 | 1.49%
CCOC(=O)C(Sc1ncc(C#N)c(N)n1)C(C)C (configuration not stated) | 5.66%
O=C(O)c1ccc(COCC(F)(F)F)cc1 | 6.06%
Cc1ccc2oc(=O)c3cnn(CC(=O)N(Cc4ccco4)C4CCCCC4)c3c2c1 | 0%
C/C(=N\NC(=S)NC1CCCCC1)c1ccc(C)o1 | 12.9%
O=C(COC(=O)c1ccccc1C(=O)c1ccccc1)c1ccco1 | -5.13%
O=C(O)CCn1c(SCc2cc(=O)n3ccccc3n2)nc2ccsc2c1=O | 7.77%
COc1ccccc1C(C)NC(=O)Cc1ccsc1 (configuration not stated) | 6.79%
Cc1ccc(NC(=O)CS(=O)CC(=O)N(c2ccccc2)C(C)C(=O)NC2CCCC2)cc1 (configuration not stated) | 7.17%
CCOC(=O)c1c(NC(=S)SC)sc(C(=O)N2CCc3ccccc3C2)c1C | 1.83%
CCOC(=O)c1sc(=S)n(-c2cccc(OC)c2)c1N | 33.3% (active)
Oc1c(Br)cc(/C=N/NC(=S)NCC2CCCO2)cc1Br (configuration not stated) | 37.8% (active)
Cc1cn(C)c(=O)n(C)c1=O | -2.08%
COc1ccc(S(=O)(=O)N2CCN(C(=O)c3cccs3)CC2)cc1OC | -5.51%
CC1(C)CC(N2CCN(C(c3ccccc3)c3ccccc3)CC2)=CC(=[N+]2CCCCC2)C1 | 42% (active)
Cc1cc(=O)[nH]c(N/N=C/c2ccc3c(c2)OCCO3)n1 | 46.9% (active)
